Laboratory results reported in the supplement of paper PMC11732987, “Enantioselective OTUD7B fragment discovery through chemoproteomics screening and high-throughput optimisation” (Communications Chemistry, 2025).

What was measured:
Experiment in all cases: log2 ratio of Biotin-Ahx-Ub-VS probe labelling (fragment/DMSO); higher = less target engagement (more negative = stronger competition), active = hit call of the paper (q ≤ 0.05, log2 ratio ≤ -1)
Settings in all cases: compound concentration: 200 uM; treatment time: 3 h
[1] = biological target: T1, USP42 (UniProt Q9H9J4)
T1 sequence (whole entry): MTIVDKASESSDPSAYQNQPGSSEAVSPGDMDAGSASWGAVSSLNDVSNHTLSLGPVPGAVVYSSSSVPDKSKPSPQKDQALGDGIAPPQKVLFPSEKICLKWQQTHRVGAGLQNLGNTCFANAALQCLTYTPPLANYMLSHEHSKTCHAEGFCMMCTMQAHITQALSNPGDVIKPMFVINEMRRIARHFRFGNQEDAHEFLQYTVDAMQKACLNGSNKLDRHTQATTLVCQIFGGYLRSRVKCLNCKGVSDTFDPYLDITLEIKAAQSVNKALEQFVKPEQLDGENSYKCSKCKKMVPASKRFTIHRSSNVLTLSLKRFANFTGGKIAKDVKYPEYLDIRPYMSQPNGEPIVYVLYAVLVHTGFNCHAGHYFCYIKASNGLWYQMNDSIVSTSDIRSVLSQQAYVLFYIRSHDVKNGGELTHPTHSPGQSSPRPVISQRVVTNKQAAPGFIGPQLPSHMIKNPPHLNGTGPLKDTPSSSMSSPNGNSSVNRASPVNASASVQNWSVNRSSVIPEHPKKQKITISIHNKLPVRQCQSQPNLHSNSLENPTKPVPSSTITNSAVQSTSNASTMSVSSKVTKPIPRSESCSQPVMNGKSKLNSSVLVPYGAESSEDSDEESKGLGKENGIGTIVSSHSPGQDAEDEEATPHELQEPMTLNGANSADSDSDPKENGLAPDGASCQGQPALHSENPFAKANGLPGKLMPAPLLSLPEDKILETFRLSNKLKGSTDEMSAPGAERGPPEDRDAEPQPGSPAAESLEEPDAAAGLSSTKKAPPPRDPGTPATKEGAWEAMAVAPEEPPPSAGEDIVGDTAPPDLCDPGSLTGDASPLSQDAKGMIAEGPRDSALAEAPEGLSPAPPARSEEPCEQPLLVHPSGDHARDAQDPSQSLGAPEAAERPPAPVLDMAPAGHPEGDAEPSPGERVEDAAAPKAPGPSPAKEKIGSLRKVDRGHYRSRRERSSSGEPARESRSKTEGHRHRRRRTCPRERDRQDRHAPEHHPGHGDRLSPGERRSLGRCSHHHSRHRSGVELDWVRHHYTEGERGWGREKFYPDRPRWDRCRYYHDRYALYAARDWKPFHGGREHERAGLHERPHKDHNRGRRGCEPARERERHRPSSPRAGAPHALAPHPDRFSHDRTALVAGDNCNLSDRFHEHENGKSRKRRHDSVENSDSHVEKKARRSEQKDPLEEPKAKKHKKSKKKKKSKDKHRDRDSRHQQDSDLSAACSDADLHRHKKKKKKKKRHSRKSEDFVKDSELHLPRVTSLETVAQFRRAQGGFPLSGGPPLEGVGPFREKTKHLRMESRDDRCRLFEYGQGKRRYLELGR
Procedure, shortened: (§1)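 Labelling with Biotin-Ahx-Ub-VS (0.5 µM final, 1 h) followed a 3 h triplicate treatment of HEK293T lysate (495 µg per sample, Tris/CHAPS/IGEPAL buffer with protease inhibitors) with fragment at 200 µM or vehicle. Labelled DUBs were NeutrAvidin-enriched, digested with LysC and trypsin, and run by diaPASEF LC-MS/MS. The values, average log2 fragment/vehicle ratios by unpaired t-test, come from global-median-normalised Spectronaut label-free quantities. Proteins with ≥2 unique peptides were used.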

[2] = biological target: USP46 (UniProt P62068)
Procedure, shortened: as §1

[3] = biological target: T2, USP47 (UniProt Q96K76)
T2 sequence (whole entry): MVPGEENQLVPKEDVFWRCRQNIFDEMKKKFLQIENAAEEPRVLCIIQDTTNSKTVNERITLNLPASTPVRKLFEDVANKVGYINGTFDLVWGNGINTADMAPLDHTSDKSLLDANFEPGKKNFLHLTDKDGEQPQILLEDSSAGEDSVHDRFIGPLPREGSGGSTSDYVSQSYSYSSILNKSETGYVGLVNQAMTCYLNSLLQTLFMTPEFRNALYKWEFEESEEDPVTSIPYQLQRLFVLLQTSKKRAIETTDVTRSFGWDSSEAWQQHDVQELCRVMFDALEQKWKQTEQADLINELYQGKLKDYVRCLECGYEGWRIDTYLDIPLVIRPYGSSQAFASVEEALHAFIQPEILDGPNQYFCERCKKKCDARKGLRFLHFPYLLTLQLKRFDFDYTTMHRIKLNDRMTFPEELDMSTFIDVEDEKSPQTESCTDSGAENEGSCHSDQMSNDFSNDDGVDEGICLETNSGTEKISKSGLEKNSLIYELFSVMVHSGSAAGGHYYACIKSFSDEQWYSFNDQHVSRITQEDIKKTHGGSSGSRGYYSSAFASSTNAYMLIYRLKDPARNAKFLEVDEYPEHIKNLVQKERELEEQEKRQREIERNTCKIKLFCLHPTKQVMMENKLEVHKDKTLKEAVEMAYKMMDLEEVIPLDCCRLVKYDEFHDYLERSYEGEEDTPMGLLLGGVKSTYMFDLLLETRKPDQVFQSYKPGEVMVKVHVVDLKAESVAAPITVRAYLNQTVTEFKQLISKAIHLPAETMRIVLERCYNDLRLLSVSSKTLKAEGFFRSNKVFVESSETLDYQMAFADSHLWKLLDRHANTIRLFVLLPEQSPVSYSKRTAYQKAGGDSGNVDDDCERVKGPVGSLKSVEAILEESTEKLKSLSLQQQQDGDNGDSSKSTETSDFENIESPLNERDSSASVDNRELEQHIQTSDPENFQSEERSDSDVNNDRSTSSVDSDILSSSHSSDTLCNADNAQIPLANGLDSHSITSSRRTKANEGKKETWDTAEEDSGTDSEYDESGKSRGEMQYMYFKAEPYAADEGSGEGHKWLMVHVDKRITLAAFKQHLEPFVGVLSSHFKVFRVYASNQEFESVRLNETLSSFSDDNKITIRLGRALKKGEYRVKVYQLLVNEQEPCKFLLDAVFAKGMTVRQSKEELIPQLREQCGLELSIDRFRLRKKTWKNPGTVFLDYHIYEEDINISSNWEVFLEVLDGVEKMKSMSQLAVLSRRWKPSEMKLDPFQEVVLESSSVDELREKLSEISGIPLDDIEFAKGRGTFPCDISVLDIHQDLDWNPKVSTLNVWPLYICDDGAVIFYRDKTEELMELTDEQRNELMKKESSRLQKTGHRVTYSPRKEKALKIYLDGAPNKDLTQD
Procedure, shortened: as §1

[4] = biological target: T3, USP48 (UniProt Q86UV5)
T3 sequence (whole entry): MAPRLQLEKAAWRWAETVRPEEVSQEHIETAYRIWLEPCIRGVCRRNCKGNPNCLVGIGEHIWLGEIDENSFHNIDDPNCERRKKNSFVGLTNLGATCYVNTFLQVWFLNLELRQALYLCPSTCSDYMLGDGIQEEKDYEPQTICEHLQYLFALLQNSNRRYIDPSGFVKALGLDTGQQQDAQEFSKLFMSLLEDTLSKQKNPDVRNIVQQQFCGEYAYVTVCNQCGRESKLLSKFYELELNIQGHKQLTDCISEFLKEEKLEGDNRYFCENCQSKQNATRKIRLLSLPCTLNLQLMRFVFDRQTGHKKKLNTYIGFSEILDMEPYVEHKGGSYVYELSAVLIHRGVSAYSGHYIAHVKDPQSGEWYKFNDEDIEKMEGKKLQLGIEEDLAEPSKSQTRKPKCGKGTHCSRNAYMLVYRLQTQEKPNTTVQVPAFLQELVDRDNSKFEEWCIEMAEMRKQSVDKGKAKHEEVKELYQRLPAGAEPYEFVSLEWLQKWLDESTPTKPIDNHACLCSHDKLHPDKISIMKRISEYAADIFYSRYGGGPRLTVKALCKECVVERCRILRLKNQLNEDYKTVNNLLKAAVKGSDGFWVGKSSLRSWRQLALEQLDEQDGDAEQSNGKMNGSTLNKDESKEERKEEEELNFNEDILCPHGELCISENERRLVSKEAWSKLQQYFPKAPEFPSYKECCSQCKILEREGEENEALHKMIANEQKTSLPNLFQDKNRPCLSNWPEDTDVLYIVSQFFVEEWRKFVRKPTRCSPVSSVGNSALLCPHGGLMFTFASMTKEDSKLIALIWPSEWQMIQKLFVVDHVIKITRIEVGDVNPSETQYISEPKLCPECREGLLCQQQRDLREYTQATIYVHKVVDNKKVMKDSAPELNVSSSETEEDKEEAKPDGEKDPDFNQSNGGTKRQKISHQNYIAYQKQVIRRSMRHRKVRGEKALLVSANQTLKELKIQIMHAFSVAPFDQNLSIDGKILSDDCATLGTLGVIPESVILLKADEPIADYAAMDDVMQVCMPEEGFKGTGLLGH
Procedure, shortened: as §1

[5] = biological target: T4, USP5 (UniProt P45974)
T4 sequence (whole entry): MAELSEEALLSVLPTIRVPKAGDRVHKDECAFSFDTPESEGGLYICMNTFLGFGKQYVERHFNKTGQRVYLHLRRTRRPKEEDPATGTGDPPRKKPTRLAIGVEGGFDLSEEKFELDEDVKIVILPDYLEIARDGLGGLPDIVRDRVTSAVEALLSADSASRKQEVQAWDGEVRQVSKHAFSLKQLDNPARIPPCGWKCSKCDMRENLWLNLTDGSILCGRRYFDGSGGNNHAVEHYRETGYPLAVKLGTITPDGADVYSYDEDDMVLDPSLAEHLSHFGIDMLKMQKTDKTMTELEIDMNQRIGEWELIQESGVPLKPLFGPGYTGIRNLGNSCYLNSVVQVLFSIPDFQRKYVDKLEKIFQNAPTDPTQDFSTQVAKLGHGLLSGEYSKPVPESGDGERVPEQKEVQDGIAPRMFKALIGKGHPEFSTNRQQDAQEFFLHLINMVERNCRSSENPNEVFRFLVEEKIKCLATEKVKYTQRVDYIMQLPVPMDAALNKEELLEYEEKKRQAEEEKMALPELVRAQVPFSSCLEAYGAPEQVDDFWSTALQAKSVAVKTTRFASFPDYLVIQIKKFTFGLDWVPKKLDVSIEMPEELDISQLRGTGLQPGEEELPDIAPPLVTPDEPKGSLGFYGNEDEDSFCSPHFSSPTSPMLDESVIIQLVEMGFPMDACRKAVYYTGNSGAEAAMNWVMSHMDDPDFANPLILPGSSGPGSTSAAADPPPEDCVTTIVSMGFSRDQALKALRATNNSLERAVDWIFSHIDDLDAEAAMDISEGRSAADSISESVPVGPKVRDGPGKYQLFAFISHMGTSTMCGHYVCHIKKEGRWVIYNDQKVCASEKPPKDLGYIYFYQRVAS
Procedure, shortened: as §1

[6] = biological target: USP54 (UniProt Q70EL1)
Procedure, shortened: as §1

[7] = biological target: USP7 (UniProt Q93009)
Procedure, shortened: as §1

[8] = biological target: T5, USP8 (UniProt P40818)
T5 sequence (whole entry): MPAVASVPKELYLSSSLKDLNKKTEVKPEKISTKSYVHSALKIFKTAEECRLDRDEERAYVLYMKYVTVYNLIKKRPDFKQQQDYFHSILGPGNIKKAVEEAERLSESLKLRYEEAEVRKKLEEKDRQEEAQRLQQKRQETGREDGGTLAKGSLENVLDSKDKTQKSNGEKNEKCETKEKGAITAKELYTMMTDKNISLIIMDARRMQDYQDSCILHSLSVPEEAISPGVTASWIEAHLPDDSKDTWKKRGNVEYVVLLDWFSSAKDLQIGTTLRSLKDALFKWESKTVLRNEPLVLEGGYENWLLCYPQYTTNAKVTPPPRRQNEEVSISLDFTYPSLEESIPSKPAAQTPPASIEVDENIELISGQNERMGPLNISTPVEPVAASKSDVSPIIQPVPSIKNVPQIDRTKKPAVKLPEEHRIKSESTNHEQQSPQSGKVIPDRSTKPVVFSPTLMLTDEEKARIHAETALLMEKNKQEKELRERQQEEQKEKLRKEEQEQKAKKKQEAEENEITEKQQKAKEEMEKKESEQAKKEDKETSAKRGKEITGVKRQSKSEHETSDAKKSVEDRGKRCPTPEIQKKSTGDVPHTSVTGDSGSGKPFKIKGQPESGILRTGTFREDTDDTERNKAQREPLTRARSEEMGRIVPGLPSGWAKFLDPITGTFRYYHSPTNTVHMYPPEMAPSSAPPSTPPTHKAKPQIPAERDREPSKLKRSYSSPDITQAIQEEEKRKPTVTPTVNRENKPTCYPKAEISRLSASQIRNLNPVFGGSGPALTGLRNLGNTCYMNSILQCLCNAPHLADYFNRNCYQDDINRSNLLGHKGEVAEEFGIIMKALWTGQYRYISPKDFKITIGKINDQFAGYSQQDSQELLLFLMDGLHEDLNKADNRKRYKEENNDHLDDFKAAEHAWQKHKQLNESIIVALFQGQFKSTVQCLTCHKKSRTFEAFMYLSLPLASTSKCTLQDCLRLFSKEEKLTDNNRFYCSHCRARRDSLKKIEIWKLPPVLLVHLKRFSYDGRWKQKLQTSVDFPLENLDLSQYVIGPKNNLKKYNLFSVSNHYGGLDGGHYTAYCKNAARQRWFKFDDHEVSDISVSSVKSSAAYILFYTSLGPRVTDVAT
Procedure, shortened: as §1

[9] = biological target: USP9X (UniProt Q93008)
Procedure, shortened: as §1

[10] = biological target: UniProt O00487
Procedure, shortened: as §1

Measured: log2 ratio of Biotin-Ahx-Ub-VS probe labelling

Chain of USP54 (Q70EL1 whole entry): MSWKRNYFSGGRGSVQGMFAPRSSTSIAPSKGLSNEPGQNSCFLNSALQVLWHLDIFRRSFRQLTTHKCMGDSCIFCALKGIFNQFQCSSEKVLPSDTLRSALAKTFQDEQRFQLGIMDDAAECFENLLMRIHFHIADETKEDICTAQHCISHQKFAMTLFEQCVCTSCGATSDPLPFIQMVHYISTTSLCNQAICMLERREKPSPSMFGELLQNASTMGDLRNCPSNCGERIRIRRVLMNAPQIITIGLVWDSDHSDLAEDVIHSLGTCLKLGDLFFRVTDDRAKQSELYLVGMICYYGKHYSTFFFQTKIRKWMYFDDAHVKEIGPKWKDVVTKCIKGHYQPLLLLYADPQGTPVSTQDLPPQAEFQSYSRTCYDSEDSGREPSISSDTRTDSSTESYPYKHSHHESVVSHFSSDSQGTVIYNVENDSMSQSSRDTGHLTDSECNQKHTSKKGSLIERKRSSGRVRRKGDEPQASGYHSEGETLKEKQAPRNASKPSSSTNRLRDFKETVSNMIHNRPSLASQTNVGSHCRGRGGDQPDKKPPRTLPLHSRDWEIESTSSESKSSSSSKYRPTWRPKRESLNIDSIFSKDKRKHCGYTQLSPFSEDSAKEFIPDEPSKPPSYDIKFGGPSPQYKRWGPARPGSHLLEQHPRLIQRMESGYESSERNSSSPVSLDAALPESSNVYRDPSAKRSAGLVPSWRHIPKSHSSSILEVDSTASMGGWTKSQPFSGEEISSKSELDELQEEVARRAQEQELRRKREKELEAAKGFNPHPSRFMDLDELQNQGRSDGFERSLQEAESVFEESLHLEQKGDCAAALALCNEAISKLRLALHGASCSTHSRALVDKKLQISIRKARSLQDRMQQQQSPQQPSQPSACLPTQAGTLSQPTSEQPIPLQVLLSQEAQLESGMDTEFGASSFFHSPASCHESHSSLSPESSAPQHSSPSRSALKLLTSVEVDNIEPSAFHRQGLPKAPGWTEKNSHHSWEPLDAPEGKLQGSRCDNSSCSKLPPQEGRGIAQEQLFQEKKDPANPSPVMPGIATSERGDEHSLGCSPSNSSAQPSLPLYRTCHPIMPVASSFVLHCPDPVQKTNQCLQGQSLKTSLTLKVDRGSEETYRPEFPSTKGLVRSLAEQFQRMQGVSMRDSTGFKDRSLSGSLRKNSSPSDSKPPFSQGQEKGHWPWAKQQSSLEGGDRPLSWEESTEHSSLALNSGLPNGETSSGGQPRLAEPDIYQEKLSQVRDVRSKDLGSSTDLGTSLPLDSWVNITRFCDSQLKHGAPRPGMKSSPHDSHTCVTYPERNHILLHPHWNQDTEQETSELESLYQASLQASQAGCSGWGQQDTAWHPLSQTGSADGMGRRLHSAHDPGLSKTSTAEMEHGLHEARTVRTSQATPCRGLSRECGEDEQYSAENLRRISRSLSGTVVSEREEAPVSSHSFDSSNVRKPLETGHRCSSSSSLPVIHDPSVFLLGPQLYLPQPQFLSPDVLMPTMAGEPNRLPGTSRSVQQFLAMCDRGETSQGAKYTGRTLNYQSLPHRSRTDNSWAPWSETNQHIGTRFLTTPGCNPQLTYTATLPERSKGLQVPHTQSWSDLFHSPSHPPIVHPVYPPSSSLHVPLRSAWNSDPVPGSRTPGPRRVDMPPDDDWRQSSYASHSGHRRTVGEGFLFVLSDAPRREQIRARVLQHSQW
Chain of USP7 (Q93009 whole entry, looked up): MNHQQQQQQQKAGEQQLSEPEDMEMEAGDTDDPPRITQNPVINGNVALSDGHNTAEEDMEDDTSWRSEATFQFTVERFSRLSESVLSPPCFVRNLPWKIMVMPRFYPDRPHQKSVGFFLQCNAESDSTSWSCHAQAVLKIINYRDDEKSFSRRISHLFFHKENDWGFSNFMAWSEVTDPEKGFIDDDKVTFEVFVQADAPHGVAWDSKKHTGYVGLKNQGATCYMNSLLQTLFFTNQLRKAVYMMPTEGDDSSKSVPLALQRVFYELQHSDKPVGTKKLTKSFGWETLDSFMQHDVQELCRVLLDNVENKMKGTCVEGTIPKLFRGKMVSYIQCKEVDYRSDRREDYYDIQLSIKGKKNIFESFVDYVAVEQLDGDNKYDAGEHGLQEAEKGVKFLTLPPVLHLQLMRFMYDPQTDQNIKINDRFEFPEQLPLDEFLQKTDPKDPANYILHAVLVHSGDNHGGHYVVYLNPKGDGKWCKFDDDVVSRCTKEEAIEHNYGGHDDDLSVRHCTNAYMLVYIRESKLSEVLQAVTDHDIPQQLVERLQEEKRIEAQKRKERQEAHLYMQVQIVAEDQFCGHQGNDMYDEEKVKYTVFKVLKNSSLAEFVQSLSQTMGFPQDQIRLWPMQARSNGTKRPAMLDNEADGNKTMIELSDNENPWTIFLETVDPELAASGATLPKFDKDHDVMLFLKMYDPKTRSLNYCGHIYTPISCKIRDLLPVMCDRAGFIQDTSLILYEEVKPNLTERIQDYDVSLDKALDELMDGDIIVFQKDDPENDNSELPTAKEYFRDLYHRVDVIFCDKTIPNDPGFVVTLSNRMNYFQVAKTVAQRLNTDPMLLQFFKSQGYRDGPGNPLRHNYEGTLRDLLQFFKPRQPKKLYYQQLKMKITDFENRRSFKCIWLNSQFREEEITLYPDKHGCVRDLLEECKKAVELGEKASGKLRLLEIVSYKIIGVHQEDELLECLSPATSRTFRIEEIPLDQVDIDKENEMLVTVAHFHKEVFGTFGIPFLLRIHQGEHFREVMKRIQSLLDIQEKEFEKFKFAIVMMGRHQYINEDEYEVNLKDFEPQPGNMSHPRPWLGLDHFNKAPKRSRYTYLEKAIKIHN
Chain of UniProt O00487 (O00487 whole entry): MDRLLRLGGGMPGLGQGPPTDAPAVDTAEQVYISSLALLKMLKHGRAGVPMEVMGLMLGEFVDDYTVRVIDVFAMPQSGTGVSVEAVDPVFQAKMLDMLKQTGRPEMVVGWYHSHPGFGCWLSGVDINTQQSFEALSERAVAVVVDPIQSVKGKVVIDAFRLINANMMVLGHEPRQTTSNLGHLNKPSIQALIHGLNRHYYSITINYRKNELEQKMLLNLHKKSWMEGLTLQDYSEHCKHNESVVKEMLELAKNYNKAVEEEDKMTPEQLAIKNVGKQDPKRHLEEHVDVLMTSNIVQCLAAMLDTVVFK
Chain of USP46 (P62068 whole entry): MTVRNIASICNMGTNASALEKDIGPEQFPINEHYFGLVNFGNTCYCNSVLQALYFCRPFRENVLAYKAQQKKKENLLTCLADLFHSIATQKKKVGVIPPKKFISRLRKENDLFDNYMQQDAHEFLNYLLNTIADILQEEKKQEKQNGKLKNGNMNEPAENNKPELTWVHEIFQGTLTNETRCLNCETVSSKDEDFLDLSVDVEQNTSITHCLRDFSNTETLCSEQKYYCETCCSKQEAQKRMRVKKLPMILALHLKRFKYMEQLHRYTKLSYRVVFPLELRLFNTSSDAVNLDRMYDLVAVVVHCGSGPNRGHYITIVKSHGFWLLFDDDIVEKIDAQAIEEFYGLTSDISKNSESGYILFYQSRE

C[C@H]1CN(C(=O)CCl)CCN1C(=O)c1cnn(C)c1.Cl
inactive: [1] 0.109 | [2] -0.0724 | [3] -0.522 | [4] -0.436 | [5] 0.184 | [6] -0.0291 | [7] -0.353 | [8] -0.184 | [9] -0.221 | [10] -0.129
